Measurements published in PubChem BioAssay (NCI).
The panel holds about 83,000 compounds, 20% with a hit somewhere; the sample as a whole holds those more often.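 48-hour exposure, single concentration, 96-well plates; percent growth endpoint where 0 means no net growth. Active: below 10.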 Active and inactive are the calls of the source.

Assays:
Assay in all cases: NCI-60 one-dose screen, 48 h (100 = growth as untreated, 0 = no growth, -100 = all killed)
Conditions in all cases: 10 µM unless noted
HCT-15 colon = test system: HCT-15 colon
HT29 colon = test system: HT29 colon
SNB-75 CNS = test system: SNB-75 CNS
SNB-19 CNS = test system: SNB-19 CNS
U251 CNS = test system: U251 CNS
PC-3 prostate = test system: PC-3 prostate
SK-MEL-5 melanoma = test system: SK-MEL-5 melanoma
UACC-62 melanoma = test system: UACC-62 melanoma
LOX IMVI melanoma = test system: LOX IMVI melanoma
SK-MEL-28 melanoma = test system: SK-MEL-28 melanoma
EKVX NSCLC = test system: EKVX NSCLC
SN12C renal = test system: SN12C renal
UO-31 renal = test system: UO-31 renal
TK-10 renal = test system: TK-10 renal
ACHN renal = test system: ACHN renal
CAKI-1 renal = test system: CAKI-1 renal
CCRF-CEM leukemia = test system: CCRF-CEM leukemia
MOLT-4 leukemia = test system: MOLT-4 leukemia
A498 renal = test system: A498 renal

Measured: growth

Cn1cc(-c2ncnc3ccc(-c4cnc(Cl)c(NS(C)(=O)=O)c4)cc23)c2ccccc21
active: SNB-75 CNS -14.9% | SK-MEL-5 melanoma -14.6% | UACC-62 melanoma -18.8% | LOX IMVI melanoma 9.88% | SK-MEL-28 melanoma 0.439% | UO-31 renal -5.34% | TK-10 renal -1.34% | MOLT-4 leukemia 7.73%
inactive: HCT-15 colon 13.2% | HT29 colon 11.7% | SNB-19 CNS 27.7% | U251 CNS 24.4% | PC-3 prostate 20.1% | EKVX NSCLC 11.7% | SN12C renal 21.7% | ACHN renal 13.3% | CAKI-1 renal 10.6% | CCRF-CEM leukemia 23.9%

O=C1NC(=O)/C(=C/c2ccc3nccc(-c4ccncc4)c3c2)S1
active: HCT-15 colon -19.5% | HT29 colon -51.4% | SNB-75 CNS -45.9% | SNB-19 CNS -26.6% | U251 CNS -74.6% | PC-3 prostate -24.5% | SK-MEL-5 melanoma -94.7% | UACC-62 melanoma -74.2% | LOX IMVI melanoma -40.8% | SK-MEL-28 melanoma -32.6% | EKVX NSCLC -16.9% | SN12C renal -5.67% | UO-31 renal -37.7% | TK-10 renal -68.8% | ACHN renal -21.2% | CAKI-1 renal -40.2% | A498 renal -77.1% | MOLT-4 leukemia -8.29%

CC/C(=C(\c1ccc(OCCN2CCCCCCC2)cc1)c1ccc(OC(=O)C2CCCCC2)cc1)c1ccc(Cl)cc1
inactive: HCT-15 colon 94.3% | HT29 colon 86.9% | SNB-75 CNS 99.7% | SNB-19 CNS 110% | U251 CNS 98.9% | PC-3 prostate 91.4% | SK-MEL-5 melanoma 102% | UACC-62 melanoma 108% | LOX IMVI melanoma 102% | SK-MEL-28 melanoma 96.3% | EKVX NSCLC 105% | SN12C renal 93.6% | UO-31 renal 73.8% | TK-10 renal 110% | ACHN renal 97.2% | CAKI-1 renal 93.8% | CCRF-CEM leukemia 88.9% | MOLT-4 leukemia 88.9%

Cc1cnc(Nc2ccc(OCCN3CCCC3)cc2)nc1Nc1cccc(S(=O)(=O)NC(C)(C)C)c1
inactive: SNB-19 CNS 21.3% | U251 CNS 15.9% | PC-3 prostate 20% | EKVX NSCLC 26.4% | SN12C renal 12.6%
active: HCT-15 colon 5.6% | HT29 colon -41.8% | SNB-75 CNS -97.9% | SK-MEL-5 melanoma -90.4% | UACC-62 melanoma -23.1% | LOX IMVI melanoma -79.4% | SK-MEL-28 melanoma -10.7% | UO-31 renal -96.3% | TK-10 renal -40% | CAKI-1 renal -88.3% | A498 renal -95.3% | CCRF-CEM leukemia 1.67% | MOLT-4 leukemia 1.26%

COc1cc2nccc(Oc3ccc(NC(=O)Nc4cc(C)on4)c(Cl)c3)c2cc1OC
active: HT29 colon -9.07% | SNB-75 CNS -6.16% | SK-MEL-5 melanoma -19.7% | LOX IMVI melanoma -2.96% | UO-31 renal -15.3% | TK-10 renal -15.8% | CAKI-1 renal 2.09% | A498 renal -35.9% | MOLT-4 leukemia 7.51%
inactive: HCT-15 colon 18.3% | SNB-19 CNS 32.8% | U251 CNS 28.2% | PC-3 prostate 21.1% | UACC-62 melanoma 11.5% | SK-MEL-28 melanoma 23.2% | EKVX NSCLC 37.6% | SN12C renal 11.6% | CCRF-CEM leukemia 22.3%

COC(=O)[C@@H](NC(=O)[C@@H](OC)[C@@H]1Cc2cc3cc(OC4CC(OC5CC(O)C(O)C(C)O5)C(O)C(C)O4)c(C)c(O)c3c(O)c2C(=O)[C@H]1OC1CC(OC2CC(OC3CC(C)(O)C(O)C(C)O3)C(O)C(C)O2)C(O)C(C)O1)C(C)C (some centres undefined)
inactive: HCT-15 colon 23.9% | PC-3 prostate 18.8% | EKVX NSCLC 25.3% | SN12C renal 13.2% | TK-10 renal 21.7% | CAKI-1 renal 20%
active: HT29 colon 6.32% | SNB-75 CNS -24.3% | SNB-19 CNS 8.43% | U251 CNS -28.1% | SK-MEL-5 melanoma -74.3% | UACC-62 melanoma -65.1% | LOX IMVI melanoma -76.2% | SK-MEL-28 melanoma -1.86% | UO-31 renal 7.39% | ACHN renal 0.317% | CCRF-CEM leukemia 7.92% | MOLT-4 leukemia 1.35%

O=C(Cn1cncn1)Nc1ccc(-c2nc3ccccc3s2)cc1
inactive: HCT-15 colon 101% | HT29 colon 105% | SNB-75 CNS 92.1% | SNB-19 CNS 93% | U251 CNS 90% | PC-3 prostate 85.8% | SK-MEL-5 melanoma 86.7% | UACC-62 melanoma 95.2% | LOX IMVI melanoma 99.3% | SK-MEL-28 melanoma 111% | EKVX NSCLC 90.2% | SN12C renal 95.1% | UO-31 renal 76.9% | TK-10 renal 106% | ACHN renal 110% | CAKI-1 renal 93.8% | A498 renal 88.4% | MOLT-4 leukemia 91.9%

Cn1nccc1Nc1nccc(-c2ccn([C@H](CO)c3ccc(Cl)c(F)c3)c(=O)c2)n1
active: UACC-62 melanoma 9.88%
inactive: HCT-15 colon 94.1% | HT29 colon 19.9% | SNB-75 CNS 101% | SNB-19 CNS 94.1% | U251 CNS 86.2% | PC-3 prostate 111% | SK-MEL-5 melanoma 70.7% | LOX IMVI melanoma 58.5% | SK-MEL-28 melanoma 16.9% | EKVX NSCLC 93% | SN12C renal 107% | UO-31 renal 68% | TK-10 renal 67.4% | ACHN renal 90.8% | CAKI-1 renal 79.9% | MOLT-4 leukemia 96%

CNS(=O)(=O)Nc1nccc(Cc2c(C)c3ccc(Oc4ncccn4)cc3oc2=O)c1F
inactive: HCT-15 colon 63.7% | HT29 colon 10.4% | SNB-75 CNS 78.1% | SNB-19 CNS 63.7% | U251 CNS 54.8% | PC-3 prostate 101% | SK-MEL-5 melanoma 23.1% | LOX IMVI melanoma 25.6% | EKVX NSCLC 55% | SN12C renal 73.1% | TK-10 renal 34.1% | ACHN renal 56.8% | CAKI-1 renal 44.7% | CCRF-CEM leukemia 84.4% | MOLT-4 leukemia 76.2%
active: UACC-62 melanoma 4.49% | SK-MEL-28 melanoma 8.61% | A498 renal -17.2%

COc1ccc(Br)cc1NC(=O)Nc1cccc2c1ccn2Cc1ccnc(N)c1
active: HCT-15 colon 1.92% | HT29 colon -40.6% | LOX IMVI melanoma -68% | UO-31 renal 9.39% | A498 renal -2.46% | MOLT-4 leukemia 8.16%
inactive: SNB-75 CNS 26.7% | SNB-19 CNS 37.3% | U251 CNS 13.9% | PC-3 prostate 17.3% | SK-MEL-5 melanoma 23.5% | UACC-62 melanoma 29% | SK-MEL-28 melanoma 53.3% | EKVX NSCLC 31.3% | TK-10 renal 22.1% | CAKI-1 renal 15% | CCRF-CEM leukemia 27.3%

C/C(=C(/c1ccc(Cl)cc1)c1ccc(OCCN2CCCC2)cc1)c1ccccc1
inactive: SNB-75 CNS 86.1% | SNB-19 CNS 80.7% | U251 CNS 63.9% | PC-3 prostate 64.5% | SK-MEL-5 melanoma 14.9% | UACC-62 melanoma 48.9% | LOX IMVI melanoma 30.6% | SK-MEL-28 melanoma 62% | EKVX NSCLC 55.2% | SN12C renal 80.8% | TK-10 renal 87.7% | ACHN renal 82.9% | CAKI-1 renal 81.8% | A498 renal 77.6% | CCRF-CEM leukemia 59.2% | MOLT-4 leukemia 68.7%
active: HCT-15 colon 8.01% | HT29 colon 4.46%

COc1cc(NC2CCC(=O)N2c2ccc(Cl)cc2Cl)cc(OC)c1OC (centres undefined)
inactive: HCT-15 colon 108% | HT29 colon 107% | SNB-75 CNS 86.5% | SNB-19 CNS 101% | U251 CNS 97.7% | PC-3 prostate 95.9% | SK-MEL-5 melanoma 103% | UACC-62 melanoma 104% | LOX IMVI melanoma 96.6% | SK-MEL-28 melanoma 104% | EKVX NSCLC 100% | SN12C renal 109% | TK-10 renal 104% | ACHN renal 110% | CAKI-1 renal 95.7% | A498 renal 89.2% | CCRF-CEM leukemia 90.5% | MOLT-4 leukemia 96.2%

Cc1cc(Nc2ncc(Cl)c(Nc3ccccc3S(=O)(=O)C(C)C)n2)c(OC(C)C)cc1C1CCNCC1
active: HCT-15 colon -86.4% | HT29 colon -88.1% | SNB-75 CNS -98.1% | SNB-19 CNS -94.9% | U251 CNS -100% | PC-3 prostate -92.2% | SK-MEL-5 melanoma -98.9% | UACC-62 melanoma -95.1% | LOX IMVI melanoma -90.7% | SK-MEL-28 melanoma -99.3% | EKVX NSCLC -87.6% | SN12C renal -87.2% | TK-10 renal -96.1% | ACHN renal -100% | CAKI-1 renal -99.5% | CCRF-CEM leukemia -47.5% | MOLT-4 leukemia -59.9%
inactive: A498 renal 40.2%

COc1cc2cc(NCc3ccc(Cl)cc3)nc(C)c2cc1OC
active: UACC-62 melanoma 8.46% | LOX IMVI melanoma 5.76%
inactive: HCT-15 colon 47% | HT29 colon 10% | SNB-75 CNS 96.3% | SNB-19 CNS 42.6% | U251 CNS 30.9% | PC-3 prostate 37.9% | SK-MEL-5 melanoma 31.3% | SK-MEL-28 melanoma 29.9% | EKVX NSCLC 64.9% | SN12C renal 42% | TK-10 renal 44.9% | ACHN renal 54.8% | CAKI-1 renal 59.8% | A498 renal 26% | CCRF-CEM leukemia 27.9% | MOLT-4 leukemia 27.6%

C[C@@H](N)c1ccc(C(=O)Nc2ccnc3[nH]ccc23)cc1
active: SNB-75 CNS 6.4%
inactive: HCT-15 colon 68.3% | HT29 colon 32% | SNB-19 CNS 60.7% | U251 CNS 46.7% | PC-3 prostate 44.9% | SK-MEL-5 melanoma 67.8% | UACC-62 melanoma 82.1% | LOX IMVI melanoma 45.5% | SK-MEL-28 melanoma 63% | EKVX NSCLC 67% | SN12C renal 51.8% | TK-10 renal 46.2% | ACHN renal 36.7% | CAKI-1 renal 20.6% | A498 renal 56.9% | CCRF-CEM leukemia 25.5% | MOLT-4 leukemia 42.2%

Cc1ccc(NC(=O)c2ccc(CN3CC[C@H](N(C)C)C3)c(C(F)(F)F)c2)cc1Nc1nccc(-c2cncnc2)n1
inactive: SNB-19 CNS 19.6% | PC-3 prostate 10.9% | EKVX NSCLC 15.3%
active: HCT-15 colon 8.37% | HT29 colon -47.3% | SNB-75 CNS -85.9% | U251 CNS -36% | SK-MEL-5 melanoma -96.6% | UACC-62 melanoma -63.5% | LOX IMVI melanoma -72.7% | SK-MEL-28 melanoma -77.8% | UO-31 renal -61.3% | TK-10 renal -30.1% | ACHN renal 1.22% | CAKI-1 renal 6.85% | A498 renal -59.9% | CCRF-CEM leukemia 4.61% | MOLT-4 leukemia -4.64%

C/C=C/C=N/NC(=S)Nc1ccccc1
inactive: HCT-15 colon 99% | HT29 colon 106% | SNB-75 CNS 80.8% | SNB-19 CNS 102% | U251 CNS 88.4% | PC-3 prostate 88.2% | SK-MEL-5 melanoma 104% | UACC-62 melanoma 89.5% | LOX IMVI melanoma 88.6% | SK-MEL-28 melanoma 97.5% | EKVX NSCLC 101% | SN12C renal 89.3% | TK-10 renal 112% | ACHN renal 99.2% | CAKI-1 renal 92.1% | A498 renal 120% | CCRF-CEM leukemia 91.8% | MOLT-4 leukemia 99.2%
